Assay results reported in the supplement of paper PMC11732987, “Enantioselective OTUD7B fragment discovery through chemoproteomics screening and high-throughput optimisation” (Communications Chemistry, 2025).

How the values were obtained:
Experiment in all cases: log2 ratio of Biotin-Ahx-Ub-VS probe labelling (fragment/DMSO); higher = less target engagement (more negative = stronger competition), active = hit call of the paper (q ≤ 0.05, log2 ratio ≤ -1)
Conditions in all cases: compound concentration: 200 uM; treatment time: 3 h
[1] = target: USP34 (UniProt Q70CQ2)
Chain of USP34 (Q70CQ2 whole entry, the tested form may be a part): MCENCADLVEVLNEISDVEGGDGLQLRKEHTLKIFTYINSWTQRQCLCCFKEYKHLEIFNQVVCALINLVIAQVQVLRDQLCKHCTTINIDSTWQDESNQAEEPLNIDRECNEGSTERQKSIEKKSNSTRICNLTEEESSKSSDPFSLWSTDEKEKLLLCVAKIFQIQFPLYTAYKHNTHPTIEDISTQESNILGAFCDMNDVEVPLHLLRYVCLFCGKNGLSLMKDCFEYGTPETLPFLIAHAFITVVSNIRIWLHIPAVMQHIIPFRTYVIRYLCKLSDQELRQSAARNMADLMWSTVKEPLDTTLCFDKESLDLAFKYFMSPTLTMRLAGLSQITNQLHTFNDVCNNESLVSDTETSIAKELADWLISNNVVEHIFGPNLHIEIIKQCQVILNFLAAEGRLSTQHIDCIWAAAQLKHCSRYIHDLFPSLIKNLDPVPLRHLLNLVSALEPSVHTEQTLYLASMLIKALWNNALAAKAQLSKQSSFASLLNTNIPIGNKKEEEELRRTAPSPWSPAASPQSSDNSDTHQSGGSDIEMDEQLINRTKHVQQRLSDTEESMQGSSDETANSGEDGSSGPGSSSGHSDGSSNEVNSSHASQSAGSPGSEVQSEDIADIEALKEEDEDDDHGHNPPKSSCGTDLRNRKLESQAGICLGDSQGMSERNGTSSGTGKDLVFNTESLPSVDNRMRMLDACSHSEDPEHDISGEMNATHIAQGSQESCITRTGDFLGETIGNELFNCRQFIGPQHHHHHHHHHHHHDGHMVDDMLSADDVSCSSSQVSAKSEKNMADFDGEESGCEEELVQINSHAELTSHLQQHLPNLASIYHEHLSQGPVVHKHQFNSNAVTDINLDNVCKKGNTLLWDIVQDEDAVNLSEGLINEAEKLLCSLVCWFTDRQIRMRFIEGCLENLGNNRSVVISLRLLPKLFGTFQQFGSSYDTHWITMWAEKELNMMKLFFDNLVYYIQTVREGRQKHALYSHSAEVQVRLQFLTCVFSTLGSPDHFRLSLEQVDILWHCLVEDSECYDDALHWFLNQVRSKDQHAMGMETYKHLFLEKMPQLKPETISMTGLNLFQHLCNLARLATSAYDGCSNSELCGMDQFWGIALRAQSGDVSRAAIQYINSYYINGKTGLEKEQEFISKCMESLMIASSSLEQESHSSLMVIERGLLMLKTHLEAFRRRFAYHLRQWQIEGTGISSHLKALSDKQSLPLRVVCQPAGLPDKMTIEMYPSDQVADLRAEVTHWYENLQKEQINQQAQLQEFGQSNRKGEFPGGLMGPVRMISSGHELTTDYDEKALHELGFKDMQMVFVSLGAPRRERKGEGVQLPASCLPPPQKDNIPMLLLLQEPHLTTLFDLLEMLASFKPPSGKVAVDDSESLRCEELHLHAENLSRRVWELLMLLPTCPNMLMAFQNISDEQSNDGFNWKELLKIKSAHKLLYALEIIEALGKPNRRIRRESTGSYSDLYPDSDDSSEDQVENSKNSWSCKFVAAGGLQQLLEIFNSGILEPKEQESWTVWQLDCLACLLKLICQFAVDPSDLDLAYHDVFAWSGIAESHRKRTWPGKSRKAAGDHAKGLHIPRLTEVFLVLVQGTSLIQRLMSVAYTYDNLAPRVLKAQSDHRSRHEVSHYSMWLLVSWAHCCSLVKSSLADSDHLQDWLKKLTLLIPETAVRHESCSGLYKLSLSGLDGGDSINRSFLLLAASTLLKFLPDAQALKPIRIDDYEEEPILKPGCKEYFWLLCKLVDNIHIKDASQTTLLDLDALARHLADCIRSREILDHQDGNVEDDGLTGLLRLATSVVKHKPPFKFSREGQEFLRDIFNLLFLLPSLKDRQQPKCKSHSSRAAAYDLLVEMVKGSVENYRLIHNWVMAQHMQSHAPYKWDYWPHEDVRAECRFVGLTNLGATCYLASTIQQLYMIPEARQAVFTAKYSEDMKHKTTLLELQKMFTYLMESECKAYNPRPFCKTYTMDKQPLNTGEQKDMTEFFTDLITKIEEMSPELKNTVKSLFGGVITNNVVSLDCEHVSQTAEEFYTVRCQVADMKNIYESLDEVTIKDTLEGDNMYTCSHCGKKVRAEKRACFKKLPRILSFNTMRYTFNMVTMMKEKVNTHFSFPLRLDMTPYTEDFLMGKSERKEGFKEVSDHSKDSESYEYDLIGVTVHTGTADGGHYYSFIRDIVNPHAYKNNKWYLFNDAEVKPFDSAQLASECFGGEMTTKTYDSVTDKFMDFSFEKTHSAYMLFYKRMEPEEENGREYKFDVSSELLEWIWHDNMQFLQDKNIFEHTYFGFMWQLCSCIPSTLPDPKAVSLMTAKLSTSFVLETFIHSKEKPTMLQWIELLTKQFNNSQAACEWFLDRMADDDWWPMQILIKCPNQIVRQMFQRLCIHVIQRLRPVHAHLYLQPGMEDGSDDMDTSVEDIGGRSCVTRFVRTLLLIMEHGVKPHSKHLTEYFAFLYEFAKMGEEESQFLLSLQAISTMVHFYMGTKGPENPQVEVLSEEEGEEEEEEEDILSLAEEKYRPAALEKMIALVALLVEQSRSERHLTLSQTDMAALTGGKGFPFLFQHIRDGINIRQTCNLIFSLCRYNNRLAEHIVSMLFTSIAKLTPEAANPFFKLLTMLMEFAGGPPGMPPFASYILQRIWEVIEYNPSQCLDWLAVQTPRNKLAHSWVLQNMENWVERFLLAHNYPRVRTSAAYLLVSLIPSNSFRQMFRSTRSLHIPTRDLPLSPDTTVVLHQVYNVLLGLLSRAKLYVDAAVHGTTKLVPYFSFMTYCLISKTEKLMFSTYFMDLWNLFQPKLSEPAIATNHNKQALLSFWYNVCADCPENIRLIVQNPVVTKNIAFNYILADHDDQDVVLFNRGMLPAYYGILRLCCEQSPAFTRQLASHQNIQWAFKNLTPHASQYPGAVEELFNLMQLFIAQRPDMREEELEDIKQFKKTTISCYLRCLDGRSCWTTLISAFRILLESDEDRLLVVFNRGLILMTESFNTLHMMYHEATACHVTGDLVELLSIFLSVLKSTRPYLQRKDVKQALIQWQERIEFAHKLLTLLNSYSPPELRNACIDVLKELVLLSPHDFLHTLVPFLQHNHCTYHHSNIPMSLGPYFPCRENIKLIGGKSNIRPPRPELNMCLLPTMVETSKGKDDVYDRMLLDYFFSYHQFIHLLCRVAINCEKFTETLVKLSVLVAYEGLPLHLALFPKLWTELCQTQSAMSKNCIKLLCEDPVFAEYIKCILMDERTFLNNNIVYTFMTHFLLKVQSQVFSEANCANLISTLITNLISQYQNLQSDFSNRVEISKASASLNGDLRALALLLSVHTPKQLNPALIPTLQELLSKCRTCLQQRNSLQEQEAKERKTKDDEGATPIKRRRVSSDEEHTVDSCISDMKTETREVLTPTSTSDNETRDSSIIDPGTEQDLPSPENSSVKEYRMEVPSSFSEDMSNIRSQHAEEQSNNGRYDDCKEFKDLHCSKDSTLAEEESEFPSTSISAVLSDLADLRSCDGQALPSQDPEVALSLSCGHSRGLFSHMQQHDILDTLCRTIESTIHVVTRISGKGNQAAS
Procedure, shortened: (§1)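 The table lists average log2 ratios of fragment over vehicle, from an unpaired t-test on global-median-normalised Spectronaut label-free quantities. Proteins with ≥2 unique peptides were used. Samples were HEK293T lysate (495 µg) treated in triplicate with fragment at 200 µM or vehicle for 3 h, then with Biotin-Ahx-Ub-VS (0.5 µM final) for 1 h, with labelled DUBs NeutrAvidin-enriched and run by diaPASEF LC-MS/MS.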

[2] = target: T1, USP36 (UniProt Q9P275)
T1 sequence (whole entry): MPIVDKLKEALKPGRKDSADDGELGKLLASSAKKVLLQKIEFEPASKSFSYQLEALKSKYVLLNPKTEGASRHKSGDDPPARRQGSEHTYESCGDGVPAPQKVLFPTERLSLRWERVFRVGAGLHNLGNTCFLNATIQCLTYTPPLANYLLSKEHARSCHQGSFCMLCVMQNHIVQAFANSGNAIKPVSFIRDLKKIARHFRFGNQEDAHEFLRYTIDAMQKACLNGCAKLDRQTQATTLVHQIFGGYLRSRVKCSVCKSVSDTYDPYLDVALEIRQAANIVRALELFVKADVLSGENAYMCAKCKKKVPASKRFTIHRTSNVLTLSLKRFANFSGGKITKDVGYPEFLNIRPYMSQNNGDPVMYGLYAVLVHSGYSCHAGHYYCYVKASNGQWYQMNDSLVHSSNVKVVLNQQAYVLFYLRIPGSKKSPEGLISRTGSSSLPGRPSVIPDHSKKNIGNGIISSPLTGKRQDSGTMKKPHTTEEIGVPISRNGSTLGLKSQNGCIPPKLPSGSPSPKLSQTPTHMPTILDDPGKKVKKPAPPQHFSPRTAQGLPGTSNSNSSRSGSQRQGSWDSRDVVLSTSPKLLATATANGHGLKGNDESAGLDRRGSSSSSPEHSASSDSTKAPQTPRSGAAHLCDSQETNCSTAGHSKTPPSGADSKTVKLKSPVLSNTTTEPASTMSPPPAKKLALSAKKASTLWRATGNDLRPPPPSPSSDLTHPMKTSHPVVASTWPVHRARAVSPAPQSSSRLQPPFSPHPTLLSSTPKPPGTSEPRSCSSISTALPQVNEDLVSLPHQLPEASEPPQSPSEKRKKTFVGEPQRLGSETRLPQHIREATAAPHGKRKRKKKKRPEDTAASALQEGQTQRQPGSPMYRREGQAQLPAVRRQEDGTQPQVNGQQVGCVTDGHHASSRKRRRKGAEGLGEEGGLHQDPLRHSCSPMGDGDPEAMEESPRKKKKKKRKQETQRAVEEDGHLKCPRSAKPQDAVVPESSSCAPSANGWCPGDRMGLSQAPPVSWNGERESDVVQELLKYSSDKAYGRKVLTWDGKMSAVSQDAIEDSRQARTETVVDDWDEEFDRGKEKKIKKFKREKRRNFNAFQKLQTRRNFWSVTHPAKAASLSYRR
Procedure, shortened: as §1

[3] = target: T2, USP38 (UniProt Q8NB14)
T2 sequence (whole entry): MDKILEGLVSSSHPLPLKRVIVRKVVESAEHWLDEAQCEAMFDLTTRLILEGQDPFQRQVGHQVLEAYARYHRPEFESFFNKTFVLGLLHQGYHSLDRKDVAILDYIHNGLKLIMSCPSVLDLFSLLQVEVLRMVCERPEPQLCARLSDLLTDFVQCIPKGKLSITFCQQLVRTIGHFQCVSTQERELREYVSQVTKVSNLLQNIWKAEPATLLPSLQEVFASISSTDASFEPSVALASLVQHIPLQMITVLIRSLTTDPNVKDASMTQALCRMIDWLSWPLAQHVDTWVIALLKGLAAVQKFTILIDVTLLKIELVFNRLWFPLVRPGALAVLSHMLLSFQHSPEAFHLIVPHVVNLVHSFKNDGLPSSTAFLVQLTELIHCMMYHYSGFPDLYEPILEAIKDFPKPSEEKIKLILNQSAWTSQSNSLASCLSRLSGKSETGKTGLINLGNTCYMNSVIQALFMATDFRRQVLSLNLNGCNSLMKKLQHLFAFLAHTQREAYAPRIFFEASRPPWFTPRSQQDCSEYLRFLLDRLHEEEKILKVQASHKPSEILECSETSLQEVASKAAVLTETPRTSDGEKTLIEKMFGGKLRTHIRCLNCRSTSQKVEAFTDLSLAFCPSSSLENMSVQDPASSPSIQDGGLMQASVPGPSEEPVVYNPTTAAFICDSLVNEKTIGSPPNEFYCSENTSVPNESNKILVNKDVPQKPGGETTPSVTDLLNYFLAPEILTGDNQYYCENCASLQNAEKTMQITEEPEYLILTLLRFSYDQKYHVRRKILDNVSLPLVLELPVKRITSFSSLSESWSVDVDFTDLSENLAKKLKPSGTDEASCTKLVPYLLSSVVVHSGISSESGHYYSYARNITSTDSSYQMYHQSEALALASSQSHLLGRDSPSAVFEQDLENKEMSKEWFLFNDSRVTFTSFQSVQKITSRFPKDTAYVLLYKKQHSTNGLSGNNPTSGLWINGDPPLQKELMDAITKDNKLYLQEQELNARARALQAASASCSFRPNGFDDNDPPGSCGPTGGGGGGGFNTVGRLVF
Procedure, shortened: as §1

[4] = target: T3, USP39 (UniProt Q53GS9)
T3 sequence (whole entry): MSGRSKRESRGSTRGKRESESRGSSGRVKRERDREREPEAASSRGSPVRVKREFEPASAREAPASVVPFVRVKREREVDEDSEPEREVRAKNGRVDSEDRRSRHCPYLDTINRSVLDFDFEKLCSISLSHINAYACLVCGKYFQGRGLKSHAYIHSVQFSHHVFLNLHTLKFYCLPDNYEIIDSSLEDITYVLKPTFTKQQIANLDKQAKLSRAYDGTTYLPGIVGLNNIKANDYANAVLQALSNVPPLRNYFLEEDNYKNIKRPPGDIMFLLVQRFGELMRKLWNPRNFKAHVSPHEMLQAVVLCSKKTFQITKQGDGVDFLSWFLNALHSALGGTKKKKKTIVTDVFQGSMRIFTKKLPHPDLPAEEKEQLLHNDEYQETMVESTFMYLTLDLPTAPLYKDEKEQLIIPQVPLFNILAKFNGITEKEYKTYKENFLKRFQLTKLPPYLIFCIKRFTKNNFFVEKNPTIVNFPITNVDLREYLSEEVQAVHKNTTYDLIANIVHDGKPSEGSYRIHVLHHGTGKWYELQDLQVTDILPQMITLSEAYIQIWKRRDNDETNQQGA
Procedure, shortened: as §1

[5] = target: T4, USP4 (UniProt Q13107)
T4 sequence (whole entry): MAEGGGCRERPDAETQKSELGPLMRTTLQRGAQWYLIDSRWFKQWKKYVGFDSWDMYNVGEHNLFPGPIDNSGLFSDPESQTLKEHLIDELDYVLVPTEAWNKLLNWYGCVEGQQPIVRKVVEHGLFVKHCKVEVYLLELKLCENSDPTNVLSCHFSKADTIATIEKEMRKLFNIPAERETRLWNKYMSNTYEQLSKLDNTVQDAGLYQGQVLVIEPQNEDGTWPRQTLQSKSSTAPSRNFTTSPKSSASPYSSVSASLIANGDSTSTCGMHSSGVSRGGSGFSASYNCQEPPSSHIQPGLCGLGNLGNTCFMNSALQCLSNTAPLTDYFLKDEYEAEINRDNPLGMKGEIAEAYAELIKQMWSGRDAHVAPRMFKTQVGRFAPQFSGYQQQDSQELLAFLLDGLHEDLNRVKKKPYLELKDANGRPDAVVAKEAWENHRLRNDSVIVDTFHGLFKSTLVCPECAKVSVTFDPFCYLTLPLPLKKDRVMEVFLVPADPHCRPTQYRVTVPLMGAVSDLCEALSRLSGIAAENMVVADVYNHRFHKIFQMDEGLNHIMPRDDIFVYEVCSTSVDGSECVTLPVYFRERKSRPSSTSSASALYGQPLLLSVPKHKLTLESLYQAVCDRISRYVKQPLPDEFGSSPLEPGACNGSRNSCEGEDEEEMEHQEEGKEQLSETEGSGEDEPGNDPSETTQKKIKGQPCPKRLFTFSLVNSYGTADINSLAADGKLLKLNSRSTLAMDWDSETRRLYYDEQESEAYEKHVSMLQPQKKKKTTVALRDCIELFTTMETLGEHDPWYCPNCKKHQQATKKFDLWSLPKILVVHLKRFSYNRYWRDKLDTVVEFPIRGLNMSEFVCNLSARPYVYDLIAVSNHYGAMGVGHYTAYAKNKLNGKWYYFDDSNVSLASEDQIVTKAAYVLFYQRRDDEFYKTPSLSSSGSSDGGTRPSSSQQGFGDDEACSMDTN
Procedure, shortened: as §1

Measured: log2 ratio of Biotin-Ahx-Ub-VS probe labelling

O=C(CCl)N1CCC2(CCC(O)CC2)CC1
inactive: [1] -0.363 | [2] -0.0873 | [3] 0.139 | [4] 0.333 | [5] 0.123
